Measurements as given in the supplement of paper PMC6555819.

Tested on: VDR:RXRa (NR concentration 270 nM, RXRa partner concentration 90 nM)
Experiment: PBM binding z-score (relative to random genomic background probes); higher = stronger binding; sequences stand for … in GC…GCGATTGACAGCGTAGAATGAAGG
Description: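 Protein-binding microarray (Agilent 4x180K custom design, double-stranded 60-nt probes: 5' GC cap, 34-nt variable region, 24-nt constant primer region; full probe sequence given). Purified or IVT nuclear receptor:RXRα heterodimers (3:1 NR:RXRα, mostly 270:90 nM) or homodimers were incubated for 1 h in PBS with 2% milk and no ligand, then detected with Alexa488 antibodies. Fluorescence from o1-orientation probes (~5 replicates averaged) was converted to z-scores against 500 random hg19 background probes. Variable regions are seed direct-repeat (DR0–DR5) sites, all their single-nucleotide variants and half-site ablations.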

Sequence	PBM binding z-score
TCTAGCAGGCCAGAGGGTCACACAAGAGGTACGG	2.26
TGTCAAAGTACAAAGGTAACGTAAGTATCCACAC	0.725
GCTGCTAGGTCAACTGATGGTCAGCCAAAGCTCG	1.58
ATCTCTACGTAACCAAGTTCAGTGAATGCCGAAC	1.17
CCGACTGGGGCAAGGTTAGCATAACGCACAGCCA	-0.429
CCTAGTTGCTCAAGGTCACACACGCTATAGGTAC	4.26
TCTCGGAGGACACGAGAGGTCAGAGCTCGACATC	3.41
AGAAAGAGGTTAAGATCAGGGAAACAGAATACAT	1.25
ATCTCCAGGTAAAAGTTCAGTGAATCCCGAGGAT	1.43
CCTACTGGGCCATTCAGAGGTCCTTGATCATATG	-0.591
ATATCTAGGTTAGCTGGGGTCATTCAGACTAGGC	6.03
CGAACTAGGTCAAGGACAGAGAATCTCCGCACGC	1.02
ATATGTAGGTTATCGGGTCCTTCAGTTTGCGCAT	3.81
CGTCAAAGTTCAACTAAGGTAACGTAGAGCACGC	4.59
TCTGCTAGGTCAGTTGGTGAGCTAACGAGCTGCC	-0.377
ACTTACGGGTCAACGAGGTAATAGCACGCGTATA	6.51
TCTTGTCGATCAAGCAGGTTAAGAAAGCCTGAGT	0.107
CAAACTAGGTCATGAAAGGTCAAAGTCGAATGAC	6.73
GATACAGTGTCAGCTAGAGGCCAGAGTATGGAAA	-0.468
TCTAGCAGGCCAGAGGATCACTCAAGAGGTACGG	-0.662

Sequence	PBM binding z-score
CGAACGAGGGCATGAGTTGAAAGCAAATGCCGAT	1.25
TTCCCAAGGTGAAAGGTCGTTGATGCACGCCTTG	3.35
TCAGATAGGTAATACAGGTGAAAGTCGGCATCTA	0.887
TCATATAGGTAAAGGCGAAAGTCGAACGATATGA	0.324
ATCTCTAGGTAAAGCTAGTTCAGTGAATGCAAAT	0.818
CCTGACAGGTGAGAAGGTAACTCAGCCTCGATTA	-0.0801
ATCGAAAGGTCGAAGGTGGGTATACCCACCCGAA	2.54
TCGAGTAGGTTAGGGGCATTCGGAATGGCGTCGA	0.55
AGTCAAAGTTCACTAGGTAACGTATGATTCAGCT	3.93
CTCGAAAGATCGTGCTCAGGTGAGTATACCAAAC	-0.291
GGAACGAGGGCATGCGAGTTGATAGCATGGCGAT	2.9
CCTGCTAGGTCAATGGTTAGCTAAAGCAGCTCGC	0.802
CCTAGCTGGCCAGGGTCACTCAAGCATTTCGCTT	2.36
CTGACTGGGGCAGAAAGGTTACCATACCATCCGG	1.36
CCTTACGGCTCAAGGTTATAGCACGGGTGGTACG	0.122
GCTGCTAGGTGAACTGATGGTCAGCTAAAGCTCG	-0.124
CAGACTGGGGCAGAAAGGTTACCATACCATCCGG	1.44
GCTGCTAGGTCAACTGATGATCAGCTAAAGCTCG	1.38
GGAACGAGGGCAAGTTGAAAGCAGAGTTTGATGG	0.74
CCTATTAGTTGACCATAAGGGCAACGGAAGCTCG	0.803
